A collection of fitness landscapes (doi:10.1126/science.1257360)
Over roughly 140,000 sequences, “enrichment ratio after two sorts for PhoP signalling” has its median near 0; the highest 2% begin near 11. The sample holds the highest values, similar sequences and a random draw of the others, so the mix is not that of the screen.

B1: PhoQ; a variant is named by its letters at X, in order, P23837 (parent)
chain: MKKLLRLFFPLSLRVRFLLATAAVVLVLSLAYGMVALIGYSVSFDKTTFRLLRGESNLFYTLAKWENNKLHVELPENIDKQSPTMTLIYDENGQLLWAQRDVPWLMKMIQPDWLKSNGFHEIEADVNDTSLLLSGDHSIQQQLQEVREDDDDAEMTHSVAVNVYPATSRMPKLTIVVVDTIPVELKSSYMVWSWFIYVLSANLLLVIPLLWVAAWWSLRPIEALAKEVRELEEHNRELLNPATTRELTSLVRNLNRLLKSERERYDKYRTTLTDLTHSLKTPLXXLQXXLRSLRSEKMSVSDAEPVMLEQISRISQQIGYYLHRASMRGGTLLSRELHPVAPLLDNLTSALNKVYQRKGVNISLDISPEISFVGEQNDFVEVMGNVLDNACKYCLEFVEISARQTDEHLYIVVEDDGPGIPLSKREVIFDRGQRVDTLRPGQGVGLAVAREITEQYEGKIVAGESMLGGARMEVIFGRQHSAPKDE

Variants of: B1
Test: enrichment ratio after two sorts for PhoP signalling (ratio (wild type AVST 3.29)); higher = more functional
Conditions: with PhoP (E. coli)

Row | Variant | enrichment ratio
1 | IFYT | ≤ 0.25
2 | FSGP | ≤ 0.25
3 | NGLQ | ≤ 0.25
4 | YYFP | ≤ 0.25
5 | TTCC | 11.5
6 | STCC | 13.7
7 | CTCC | ≤ 0.25
8 | FQCC | ≤ 0.25
9 | GTCC | ≤ 0.25
10 | ITCC | ≤ 0.25
11 | YTCC | ≤ 0.25
12 | DWCC | ≤ 0.25
13 | TQCC | 65
14 | EYTF | ≤ 0.25
15 | NSIQ | ≤ 0.25
16 | HLYG | ≤ 0.25
17 | PLPH | ≤ 0.25
18 | MDHD | ≤ 0.25
19 | IKKC | ≤ 0.25
20 | ADSL | ≤ 0.25
21 | ADVL | 3.21
22 | ARSL | 0.309
23 | AHIL | ≤ 0.25
24 | ANSL | 16.8
25 | ANVL | 13.9
26 | ANIL | 22.8

Row | Variant | enrichment ratio
27 | ANNL | 15.7
28 | AIIL | 1.11
29 | ANYN | ≤ 0.25
30 | ANYM | 0.253
31 | HWVL | ≤ 0.25
32 | GFRD | ≤ 0.25
33 | EGVS | ≤ 0.25
34 | WVKG | ≤ 0.25
35 | NCEQ | ≤ 0.25
36 | GGVL | 7.68
37 | NKTR | ≤ 0.25
38 | AWCL | 0.642
39 | TKIL | 8.86
40 | AKIL | 18.4
41 | AKCL | 3.3
42 | AQRL | ≤ 0.25
43 | ANCL | 21.8
44 | ADIL | 8.79
45 | NICL | 3.87
46 | AICL | 17.5
47 | WICL | ≤ 0.25
48 | AQCL | 16
49 | AQEL | ≤ 0.25
50 | EAPP | ≤ 0.25
51 | VFQT | ≤ 0.25
52 | VNLF | ≤ 0.25

Row | Variant | enrichment ratio
53 | YIYL | ≤ 0.25
54 | IDEK | ≤ 0.25
55 | TVNP | ≤ 0.25
56 | YDMC | ≤ 0.25
57 | WVMR | ≤ 0.25
58 | KNDA | ≤ 0.25
59 | NLGK | ≤ 0.25
60 | IKGA | ≤ 0.25
61 | WTQR | ≤ 0.25
62 | WISN | ≤ 0.25
63 | ACSR | 7.12
64 | ADSG | 1.26
65 | ARSG | ≤ 0.25
66 | ACSG | 12.3
67 | TISN | 13.4
68 | ACSN | 4.45
69 | AHSG | 6.86
70 | AVSG | 16.7
71 | AISG | 19
72 | KKSG | ≤ 0.25
73 | TIKN | ≤ 0.25
74 | FHWW | ≤ 0.25
75 | EFGD | ≤ 0.25
76 | HEGI | ≤ 0.25
77 | PMHY | ≤ 0.25
78 | DEAG | ≤ 0.25

Row | Variant | enrichment ratio
79 | PCRA | ≤ 0.25
80 | MPIN | ≤ 0.25
81 | QRYD | ≤ 0.25
82 | DRYI | ≤ 0.25
83 | RDAL | ≤ 0.25
84 | KVFV | ≤ 0.25
85 | TISG | 19.4
86 | PISG | ≤ 0.25
87 | WISG | ≤ 0.25
88 | VGFY | ≤ 0.25
89 | MQYW | ≤ 0.25
90 | NMLQ | ≤ 0.25
91 | DPLQ | ≤ 0.25
92 | LNLQ | ≤ 0.25
93 | SALQ | 17.5
94 | TMLQ | 12.2
95 | TPLQ | ≤ 0.25
96 | SILQ | 6.96
97 | SQLQ | 13.6
98 | KQLQ | ≤ 0.25
99 | YALQ | 4.04
100 | MMLQ | ≤ 0.25
101 | SNLQ | 15.3
102 | YDYH | ≤ 0.25
103 | SRDH | ≤ 0.25
104 | TGMF | 9.36

Row | Variant | enrichment ratio
105 | FPKH | ≤ 0.25
106 | PMKR | ≤ 0.25
107 | KGCL | ≤ 0.25
108 | DMWF | ≤ 0.25
109 | SAVH | 7.41
110 | DYTW | ≤ 0.25
111 | STLQ | 18.3
112 | SQLA | 11.7
113 | SLLQ | 7.5
114 | SYLQ | 2.49
115 | SPLQ | ≤ 0.25
116 | SQLS | 7.34
117 | SELQ | 27.9
118 | SSLQ | 14.5
119 | SQLT | 11
120 | SRLQ | 0.442
121 | SFLQ | 2.41
122 | KYLQ | ≤ 0.25
123 | SFQN | ≤ 0.25
124 | PRSD | ≤ 0.25
125 | TDLQ | 18.8
126 | SGLQ | 16.6
127 | SGLR | ≤ 0.25
128 | RGLQ | ≤ 0.25
129 | KDLQ | ≤ 0.25
130 | LTLQ | 2.15

Row | Variant | enrichment ratio
131 | HQEY | ≤ 0.25
132 | FHKA | ≤ 0.25
133 | RKDF | ≤ 0.25
134 | TFCG | 5.19
135 | GSLI | 15.5
136 | GSDK | ≤ 0.25
137 | GSLA | 6.7
138 | GSDN | ≤ 0.25
139 | GSLS | 11.8
140 | GSLT | 9.31
141 | AIWD | ≤ 0.25
142 | LESL | ≤ 0.25
143 | NELM | ≤ 0.25
144 | TELM | 13.8
145 | MELM | 17.7
146 | QELM | ≤ 0.25
147 | MKLM | 7.36
148 | MFLM | ≤ 0.25
149 | RAGW | ≤ 0.25
150 | SSNF | 1.62
151 | MSMS | ≤ 0.25
152 | MSMV | 12.7
153 | MSLV | 14.7
